The panel holds about 79,000 compounds, 15% with a hit somewhere; the sample as a whole holds those more often. Activity calls are given as the source filed them. Rule as the data show it: active = growth inhibition above about 70%; inactive = the rest.
Tests used:
[1] = NCI Yeast Anticancer Drug Screen. Data for the rad52 strain (AID 147);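 also: 0% = growth of vehicle-treated control cultures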; settings: S. cerevisiae rad52 mutant growth inhibition, hits give high values
In short: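 Measured: yeast growth inhibition. System: strain with a defined DNA damage repair alteration. Reference: vehicle-treated control cultures.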

[2] = NCI Yeast Anticancer Drug Screen. Data for the wt1 strain (AID 149);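 also: 0% = growth of vehicle-treated wt1 cultures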; settings: S. cerevisiae wt1 strain (SPY 50644) growth inhibition, hits give high values
In short: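 wt1 yeast, compound-treated; % growth inhibition vs vehicle control.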

[3] = NCI Yeast Anticancer Drug Screen. Data for the rad50EPP+ strain (AID 151);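 also: 0% = growth of vehicle-treated control cultures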; settings: S. cerevisiae rad50 mutant strain, hits give high values
In short: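 One strain with a rad50 alteration (rad50EPP+) was compound-treated, its growth then compared to that of vehicle controls.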

[4] = NCI Yeast Anticancer Drug Screen. Data for the rad50 strain (AID 155);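 also: 0% = growth of vehicle-only cultures of the same strain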; settings: S. cerevisiae rad50 strain growth inhibition, hits give high values
In short: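 Genetically altered yeast (DNA repair pathway); compound treatment; growth inhibition vs vehicle ctrl.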

[5] = NCI Yeast Anticancer Drug Screen. Data for the mec2-1 strain (AID 157); settings: S. cerevisiae mec2-1 strain, hits give high values
In short: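 Test agents were screened against the mec2-1 yeast strain, with defined DNA repair or cell cycle alteration. Growth was scored as inhibition against vehicle-only controls.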

[6] = NCI Yeast Anticancer Drug Screen. Data for the rad14 strain (AID 159);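 also: 0% = growth of vehicle-treated control cultures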; settings: S. cerevisiae rad14 strain growth inhibition, hits give high values
In short: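 Test compounds were applied to a repair-deficient yeast strain. Its growth was then compared with that of cultures given vehicle alone, and inhibition was expressed relative to those controls.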

[7] = NCI Yeast Anticancer Drug Screen. Data for the sgs1 mgt1 strain (AID 161);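 also: 0% = growth of cultures given vehicle only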; settings: S. cerevisiae sgs1 mgt1 strain, hits give high values
In short: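 Mutant yeast exposed to compound; growth scored against vehicle-only wells.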

[8] = NCI Yeast Anticancer Drug Screen. Data for the CLN2oe strain (AID 163);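 also: 0% = growth of vehicle-only control cultures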; settings: S. cerevisiae CLN2oe strain, hits give high values
In short: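 Here, growth inhibition in a cell-cycle-altered yeast strain after compound exposure was quantified against vehicle control growth.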

[9] = NCI Yeast Anticancer Drug Screen. Data for the cln2 rad14 strain (AID 165);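 also: 0% = growth equal to vehicle treated cultures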; settings: S. cerevisiae cln2 rad14 strain, hits give high values
In short: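 Growth of compound-exposed yeast (cln2 rad14 genotype) measured and expressed as inhibition relative to vehicle.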

[10] = NCI Yeast Anticancer Drug Screen. Data for the bub3 strain (AID 167); settings: S. cerevisiae bub3 mutant strain, hits give high values
In short: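 Yeast carrying a defined mutation is treated with each compound, and growth is compared with that of vehicle-exposed cells to give inhibition.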

[11] = NCI Yeast Anticancer Drug Screen. Data for the wt2 strain (AID 169);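 also: 0% = growth of vehicle-treated yeast cultures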; settings: S. cerevisiae wt2 strain growth inhibition, hits give high values
In short: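 Genetically defined yeast strains from a DNA-repair/cell-cycle panel were used. Compound-exposed yeast growth was measured, and the inhibition was calculated relative to vehicle treatment.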

[12] = NCI Yeast Anticancer Drug Screen. Data for the mlh1 strain (AID 171);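 also: 0% = growth of vehicle-treated control cultures of the same strain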; settings: S. cerevisiae mlh1 strain growth inhibition, hits give high values
In short: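 Here the genetically defined yeast mutant is grown with each compound, and the extent to which its growth falls below that of vehicle-exposed cells is reported.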

[13] = NCI Yeast Anticancer Drug Screen. Data for the sgs1 strain (AID 173);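 also: 0% = growth of vehicle-only control cultures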; settings: S. cerevisiae sgs1 mutant, hits give high values
In short: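 Relative growth inhibition, referenced to vehicle, was determined in a yeast strain with a defined alteration affecting DNA damage repair or cell cycle control after compound exposure.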

[14] = NCI Yeast Anticancer Drug Screen. Data for the mlh1 rad18 strain (AID 175); settings: S. cerevisiae mlh1 rad18 strain growth inhibition, hits give high values
In short: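 In this whole-cell yeast screen, a strain with altered DNA damage repair is challenged with compound, and its growth is measured against matched vehicle-treated controls.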

[15] = NCI Yeast Anticancer Drug Screen. Data for the rad18 strain (AID 177); settings: S. cerevisiae rad18 mutant growth inhibition, hits give high values
In short: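 Screen uses a yeast strain with a defined lesion in DNA damage repair; compound effect is read as loss of growth compared to untreated vehicle cultures.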

[16] = at 5.0 µM (retest, dose inferred, filed as 0.5)
[17] = at 50.0 µM (retest, dose inferred, filed as 5.0)

Measured: growth inhibition

CN(C)c1ccc(N=Nc2ccccn2)cc1
active: [1]; at 33.0 µM 89% | [1]; at 100.0 µM 94% | [2]; at 33.0 µM 87% | [2]; at 100.0 µM 94% | [3]; at 100.0 µM 85% | [4]; [16] 100% | [4]; at 33.0 µM 94% | [4]; [17] 100% | [4]; at 50.0 µM 81.6% | [4]; at 100.0 µM 96% | [5]; [16] 100% | [5]; [17] 100% | [5]; at 50.0 µM 82.9% | [5]; at 100.0 µM 96% | [6]; at 33.0 µM 95% | [6]; at 100.0 µM 97% | [7]; [17] 98% | [7]; at 50.0 µM 85.6% | [8]; at 33.0 µM 77% | [8]; at 100.0 µM 88% | [9]; [17] 97% | [9]; at 50.0 µM 75.2% | [10]; at 33.0 µM 95% | [10]; [17] 97% | [10]; at 50.0 µM 87.1% | [10]; at 100.0 µM 96% | [11]; at 33.0 µM 86% | [11]; at 100.0 µM 94% | [12]; at 33.0 µM 93% | [12]; at 100.0 µM 96% | [13]; at 33.0 µM 88% | [13]; at 100.0 µM 94% | [14]; [16] 100% | [14]; [17] 100% | [14]; at 50.0 µM 83.2% | [15]; at 33.0 µM 83% | [15]; at 100.0 µM 91%
inactive: [1]; at 1.2 µM -15% | [1]; at 3.7 µM -12% | [1]; at 11.0 µM 15% | [2]; at 1.2 µM -21% | [2]; at 3.7 µM 31% | [2]; at 11.0 µM 29% | [3]; at 1.2 µM -88% | [3]; at 3.7 µM -118% | [3]; at 11.0 µM -85% | [3]; at 33.0 µM 66% | [4]; at 1.2 µM -29% | [4]; at 3.7 µM -18% | [4]; at 11.0 µM 26% | [5]; at 1.2 µM -10% | [5]; at 3.7 µM 20% | [5]; at 11.0 µM 14% | [5]; at 33.0 µM 66% | [6]; at 1.2 µM 12% | [6]; at 3.7 µM 1% | [6]; at 11.0 µM 62% | [7]; [16] -1% | [8]; at 1.2 µM 1% | [8]; at 3.7 µM -17% | [8]; at 11.0 µM 17% | [9]; [16] 41% | [10]; at 1.2 µM -3% | [10]; at 3.7 µM 15% | [10]; [16] 40% | [10]; at 11.0 µM 61% | [11]; at 1.2 µM -27% | [11]; at 3.7 µM -12% | [11]; at 11.0 µM 3% | [12]; at 1.2 µM 33% | [12]; at 3.7 µM 10% | [12]; at 11.0 µM 60% | [13]; at 1.2 µM -6% | [13]; at 3.7 µM 5% | [13]; at 11.0 µM 25% | [15]; at 1.2 µM -16% | [15]; at 3.7 µM -10% | [15]; at 11.0 µM -1%

Reference: PubChem BioAssay (NCI)
